# High-throughput results deposited in PubChem BioAssay by National Center for Advancing Translational Sciences (NCATS).
# HT1080NT lethal: kills 2HG-producing HT-1080-NT fibrosarcoma cells. HT-1080-NT fibrosarcoma viability, CellTiter-Glo ATP luminescence, 48 h. Potency, µM (doses to about 46.1 µM), inactives show at the top dose activity, negative = less viability, usual class: cytotoxic. actives 1.6% (n = 360,000). AID 686970;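 note: NT is the 2HG producing partner of a matched IDH1 knockdown line; potency is the fitted concentration of half-maximal effect; 0% = DMSO-treated cells and -100% = media-only wells without cells; nearly all actives have a fitted effect of over 55% in size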
#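 HT-1080-NT fibrosarcoma cells (2HG-overproducing), 750 cells/well in RPMI with 5% FBS, dosed after 2 h and incubated 48 h at 37C. CellTiter-Glo luminescence normalized to DMSO and no-cell wells; concentration-response curves fitted and classed.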
# Giardia killer: Giardia lamblia killing | Giardia lamblia trophozoite viability | activity change, % at 7.66 µM, hits read low | actives 0.15% (n = 340,000); in the data active = activity change below about -80%; inconclusive = between about -30% and that limit;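 note: parasites exposed to compound for two days anaerobically before the ATP read; % is set by controls: 0 for no effect and ±100 for the full control effect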
#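 Each well holds 100 Giardia trophozoites and compound. After two days (48 hrs) at 37 deg C in anaerobic conditions, ATP is quantified by luminescence.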
# IL1B secr inh: blocks inflammasome-driven IL-1 beta release. THP-1 LPS/ATP IL-1B secretion, AlphaLISA, 16 h; active compounds read low. activity change, % at 57.5 µM. actives 4.7% (n = 360,000). AID 743279; in the data active = activity change below about -50%; inconclusive = mostly about -30% to -49%; note: % is set by controls: 0 for no effect and ±100 for the full control effect
#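 Secreted IL-1B measured by AlphaLISA bead assay after 16 h compound exposure of THP-1 cells; compounds (final up to 57.5 uM) added 1 h before LPS (250 ng/mL) and ATP (1.25 mM) stimulation; lower signal means less secretion.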
# HepG2 viability: kills HepG2 cells in TGF-b inhibitor counter-screen. HepG2 CAGA-GFP viability, ATP luminescence, 18 h. Potency, µM (top dose mostly 46.1 µM), for the others: at the top dose activity change, negative = cytotoxicity, usual class: cytotoxic. actives 0.76% (n = 410,000). AID 588856; note: potency is the fitted concentration of half-maximal effect
#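 CellTiter-Glo luminescence gave cytotoxicity after 18 hours at 37 degrees C. The cells were HepG2 CAGA-GFP in 1% FBS DMEM, stimulated with 500 pg/mL TGF-beta after compound addition. %Activity was normalised to no-cell wells (complete cell-killing) and DMSO (no toxicity), and curves were fitted and classified.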
# TGFb SMAD3 inh: TGF-b pathway inhibition | HepG2 CAGA-GFP TGF-b/SMAD3 reporter, GFP fluorescence, 18 h; TGF-beta stimulated, 500 pg/mL final | Potency, µM (titrated, usually from 46.1 µM), for the others: at the top dose activity, negative = inhibition, usual class: inhibitors | actives 1.2% (n = 410,000); note: potency is the fitted concentration of half-maximal effect; % is set by controls: 0 for no effect and ±100 for the full control effect; nearly all actives have a fitted effect of over 65% in size
#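 HEPG2 CAGA-GFP, 1000 cells/well; 2 h settle, 37 C; cpd via pin tool; TGF-b 500 pg/mL final; 18 h, 37 C; GFP imaging ex488/em500-530; %Activity normalised to -TGF-b and +DMSO controls; CRC fit, curve class.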
# HT1080 IDH1KD tx: HT-1080 IDH1 knockdown cell toxicity (counter line) | HT-1080 IDH1 knockdown viability, ATP luminescence, 48 h | Potency, µM (doses to about 46.1 µM), for inactives: top-dose activity, negative = toxicity, usual class: cytotoxic | actives 2% (n = 360,000);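 note: potency is the fitted concentration of half-maximal effect; 0% = DMSO wells and -100% = cell-free medium wells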
#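 % activity derives from luminescence (CellTiter-Glo), normalised to DMSO and no-cell wells. HT-1080-IDH1KD cells, 750/well, had 48 h compound exposure at 37 °C.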
# Starred values were filed as active, the others as inactive; ? = inconclusive; · = no result shown. Shown are actives, neighbours in structure and some others; about 6.5% of the full set was active somewhere. Unless noted, calls come from the whole dose curve; as a rule, active = well fitted curve in the direction sought with a large enough effect; inconclusive = small, poorly fitted or top-dose-only effect, or another doubt; inactive = no such curve, though single readings can be large; an effect the other way counts as inactive or inconclusive.
SMILES,HT1080NT lethal,Giardia killer,IL1B secr inh,HepG2 viability,TGFb SMAD3 inh,HT1080 IDH1KD tx
C#CC(CO)N(CCN(Cc1ccccc1)C(C#C)CO)Cc1ccccc1 (stereo not given),-4%,6,-62*,5%,?,0%
CC(=O)Nc1ccc(-c2csc(Nc3ccc(S(N)(=O)=O)cc3)n2)cc1,-9%,-20,-2,-16%,6%,2%
COc1ccc(NC2CCCN(C(=O)c3cccc(C(F)(F)F)c3)C2)cc1OC (stereo not given),-1%,1,23,1%,8%,3%
Cc1ccc2nc(-c3ccc(NC(=S)NC4CC(C)(C)NC(C)(C)C4)cc3)sc2c1,23µM*,11,-97*,13µM*,?,?
COc1ccccc1C(=O)COC(=O)c1ccc(N(C)C)cc1,0%,-18,-11,-3%,1%,-2%
COC(=O)c1cccc(C(=O)N2CCCC(C(=O)c3ccccc3OC)C2)c1 (stereo not given),-1%,-5,3,-23%,7%,1%
CCCc1[nH]n(-c2nc3ccccc3s2)c(=O)c1C=NCC(C)C,-15%,1,-58*,14%,4%,-11%
Cc1ccc(CCNC(=O)c2sc3ncccc3c2-n2c(C)ccc2C)cc1,·,·,·,-34%,11µM*,·
CN(C)c1ccc(/C=C(/NC(=O)c2ccccc2)C(=O)NCCN2CCOCC2)cc1,-1%,25,-6,6%,10%,-4%
Cc1ccc2nc(-c3ccc(NS(=O)(=O)c4ccc(F)c(F)c4)cc3)sc2c1,?,-4,-51*,-88%,0%,?
Cc1cc(Nc2cccc([N+](=O)[O-])c2)c2ccccc2n1,-24%,13,0,-20%,-15%,?
CC1=C(C(=O)N(C(C)C)C(C)C)CC(CC(=O)NCc2cccs2)C(=O)N1CCC1=CCCCC1 (stereo not given),-15%,·,-24,-23%,?,-14%
CCn1cc(C(=O)NCCc2ccccc2)c(=O)c2cc(S(=O)(=O)N3CCc4ccccc4C3)ccc21,·,·,·,-6%,-21%,·
O=C1NC[C@H](Cc2ccccc2)N(C[C@@H]2CCCN2C[C@H](Cc2ccccc2)N2C[C@H](Cc3ccc(O)cc3)N(CCc3ccccc3)C(=O)C2=O)C1=O,?,·,-60*,·,·,?
COc1ccc2nc(C)cc(SCC(=O)N/N=C/c3cccc4ccccc34)c2c1,11µM*,5,-56*,-12%,-1%,6.3µM*
O=C(NCc1ccccc1)c1ccc(CN2CCC(Cc3ccccc3)CC2)cc1,?,7,-29,-40%,-16%,?
CCN1CCN(C(c2cccs2)C(C)NC(=O)CC(C)C)CC1 (stereo not given),11%,-21,3,-4%,-18%,-1%
COc1ccc2nc(-c3ccccc3)[nH]c(=O)c2c1,13%,?,-10,-31%,16%,11%
O=C(OCC(=O)c1ccc(Br)s1)c1ccc(O)cc1,4%,-7,-4,-5%,-1%,5%
Cc1cccc(C2c3[nH]c4ccccc4c3CCN2C(=O)c2noc3c2CCCC3)n1 (stereo not given),-7%,-8,-54*,-37%,-11%,-21%
CC1=NN(S(=O)(=O)c2ccc(C)cc2)C(=O)c2ccccc2O1,0%,6,-3,2%,-2%,8%
O=C(Nc1ccc2nc(-c3ccco3)c(-c3ccco3)nc2c1)N1CCN(c2ccccn2)CC1,1%,-20,-57*,-3%,-3%,-19%
C=CCN=C(NC#N)SCC(=O)c1cccc(OC)c1,-22%,13,-57*,-18%,?,?
CCc1c(-c2cccc(OC)c2)ncn1Cc1cccc(-c2ccccc2)c1,7.3µM*,·,-16,·,·,?
CNC(=S)NN=C(C)CCCC(C)=NNC(=S)NC,11%,6,-105*,-49%,4.5µM*,20%
SMILES,HT1080NT lethal,Giardia killer,IL1B secr inh,HepG2 viability,TGFb SMAD3 inh,HT1080 IDH1KD tx
CC(=O)Nc1ccc(S(=O)(=O)NC(CC(=O)NCCC2=CCCCC2)C(C)C)cc1 (stereo not given),12%,-10,12,-5%,-5%,13%
CS(=O)(=O)c1ccc(C(=O)N2CC(=O)Nc3ccccc32)cc1,11%,13,13,-2%,2%,0%
Cc1nc(N2CCC(C)CC2)c2c(C)c(C(=O)Nc3ccc(C(F)(F)F)cc3)sc2n1,?,-13,-84*,-7%,-2%,?
COc1ccc(/C=C/C(=O)c2ccccc2)cc1COc1ccccc1F,?,-6,-65*,-3%,20%,?
CC1=Nc2cc(C(=O)NCC3CCCO3)ccc2Sc2ccc(Br)cc21 (stereo not given),10µM*,16,59,-14%,?,16µM*
Cc1cc(/C=N/n2cnnc2)c(C)n1-c1ccc(OCc2ccc(F)cc2)cc1,?,-17,-80*,-63%,?,?
Cc1c(NS(=O)(=O)c2ccc(NCC3CCCO3)c([N+](=O)[O-])c2)c(=O)n(-c2ccccc2)n1C (stereo not given),3%,20,1,-4%,1%,-11%
Cc1ccc(NC(=O)CN(C)C(=O)CSc2ncc(C(F)(F)F)cc2Cl)cc1,-1%,-7,-8,-6%,10%,0%
COc1ccc(/C=C/c2nc(-c3ccccc3O)n[nH]2)cc1OC,4%,-18,-99*,-41%,-9%,4%
COc1ccc(C(NC(=O)C2CCN(CCOc3ccccc3)CC2)c2ccccn2)cc1 (stereo not given),-4%,·,-13,-22%,1%,2%
Cc1ccccc1C(=O)NC(=S)Nc1ccc(Cc2ccncc2)cc1,23%,16,-11,11%,-9%,14%
CCCCN=C1NN=C(c2ccc(C)c(C)c2)CS1,-12%,-5,?,-21%,17%,-17%
O=C(Cc1ccc(Cl)cc1)Nc1ccc(N2CCN(C(=O)c3ccco3)CC2)c(Cl)c1,?,-8,-68*,-22%,0%,?
O=C(COc1ccc(S(=O)(=O)N2CCOCC2)cc1Cl)NCCN1CCOCC1,6%,-5,9,2%,-21%,6%
Cc1cc(C=C2C(=O)c3ccccc3C2=O)c(C)n1-c1ccc(C(=O)O)cc1,0%,-9,-56*,-15%,-8%,5%
C/C(Cl)=C\Cn1c(O)c(N=O)c2ccccc21,-21%,14,-98*,-14%,?,?
COc1cc(CNC2CCCCCCC2)cc(Br)c1OCC#N,-12%,2,-7,-55%,-29%,?
Oc1c(C(c2ccc(Cl)cc2Cl)N2CCN(Cc3ccccc3)CC2)sc2nc(-c3ccco3)nn12 (stereo not given),·,·,·,16µM*,?,·
